Experimental data: the supplement of paper PMC6897291
Where a name gives a salt, the structure may show the parent alone.

System: U-2932
Experiment: growth inhibition by drug alone (1 - RLU/untreated control) (fraction); higher = stronger inhibition
Settings: 10 nM; time (day): 3; 177Lu-lilotomab satetraxetan 0 ug/ml
Method in brief: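 RIVA or U-2932 cells were left untreated or pretreated for 18 h with a radiolabelled anti-CD37 antibody conjugate (~600 MBq/mg) at 0.5 µg/ml for RIVA or 1 µg/ml for U-2932. The cells were then washed and seeded at 3,000 cells/well on plates pre-printed with the Selleck Cambridge Cancer Compound library, dosed at 10/100 nM for RIVA and 10/1,000 nM for U-2932. From day 3, RealTime-Glo luminescence was read daily after 1 h at 37°C. Growth inhibition was taken as one minus RLU over the mean of the untreated no-drug wells, of which there were 48 per plate.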

Row | Structure (SMILES) | growth inhibition by drug alone
1 | CNCc1ccc(-c2[nH]c3cc(F)cc4c3c2CCNC4=O)cc1 | 0.062
2 | O=C(O)c1ccc(-c2c[nH]c3ncc(-c4ccccc4)cc23)cc1C1CCCC1 | 0.092
3 | CC(=O)c1c(C)c2cnc(Nc3ccc(N4CCNCC4)cn3)nc2n(C2CCCC2)c1=O | 0.0532
4 | CCN(CC)CCCCNc1ncc2cc(-c3cc(OC)cc(OC)c3)c(NC(=O)NC(C)(C)C)nc2n1 | -0.118
5 | CCC(C)(C)C(=O)O[C@H]1C[C@@H](C)C=C2C=C[C@H](C)[C@H](CC[C@@H]3C[C@@H](O)CC(=O)O3)[C@H]21 [Simvastatin (Zocor)] | -0.0841
6 | CC[C@H](Nc1ncnc2[nH]cnc12)c1nc2cccc(F)c2c(=O)n1-c1ccccc1 | -0.00827
7 | CC(C=CC(=O)NO)=CC(C)C(=O)c1ccc(N(C)C)cc1 (stereo not drawn) [Trichostatin A (TSA)] | 0.0657
8 | COc1ccc2c3n(c(=NC(=O)c4cccnc4)nc2c1OC)CCN3 | 0.1
9 | NC(=O)c1ccc(-c2nc(-c3ccccn3)c(-c3ccc4c(c3)OCO4)[nH]2)cc1 | 0.107
10 | CNC(=O)c1cc(Oc2ccc(NC(=O)Nc3ccc(Cl)c(C(F)(F)F)c3)c(F)c2)ccn1 [Regorafenib (BAY 73-4506)] | 0.146
11 | Cc1cnc(Nc2ccc(OCCN3CCCC3)cc2)nc1Nc1cccc(S(=O)(=O)NC(C)(C)C)c1 | -0.0562
12 | CCOc1ccc(Nc2nc(-c3c(C)nc4ccccn34)cs2)cc1 | 0.225
13 | CC(C)C[C@H](NC(=O)[C@H](Cc1ccccc1)NC(=O)c1cnccn1)B(O)O [Bortezomib (Velcade)] | 0.965
14 | O=C1CN2Cc3c(ccc(Cl)c3Cl)N=C2N1 [Anagrelide] | 0.0875
15 | Cc1cc(Nc2cc(N3CCN(C)CC3)nc(/C=C/c3ccccc3)n2)n[nH]1 | -0.0691
16 | CCc1cc(Nc2nccc(-c3c(-c4ccc(OC)c(C(=O)Nc5c(F)cccc5F)c4)nc4ccccn34)n2)c(OC)cc1N1CCC(N2CCN(S(C)(=O)=O)CC2)CC1 | 0.0467
17 | O=C1CN2Cc3c(ccc(Cl)c3Cl)N=C2N1 [Anagrelide hydrochloride] | 0.1
18 | O=C(NCCCNc1nc(Nc2cccc(NC(=O)N3CCCC3)c2)ncc1I)c1cccs1 | 0.201
19 | CCC[C@H](NC(=O)/C(C#N)=C/c1cccc(Br)n1)c1ccccc1 | 0.109

Row | Structure (SMILES) | growth inhibition by drug alone
20 | COc1cc2nc(N3CCCN(C)CC3)nc(NC3CCN(Cc4ccccc4)CC3)c2cc1OC | 0.128
21 | C#Cc1cccc(Nc2ncnc3cc(OCCOC)c(OCCOC)cc23)c1 [Erlotinib HCl] | 0.33
22 | CN(C)c1ccccc1CN1CCCN(Cc2ccccc2N(C)C)C1c1ccncc1 | 0.0601
23 | COc1cc2c(NC3CCN(C)CC3)nc(N3CCCN(C)CC3)nc2cc1OCCCN(C)C | 0.0324
24 | COc1ccc(COc2cc3oc(=O)c4cc(C(C)O)ccc4c3cc2OC)cc1 (stereo not drawn) [Palomid 529] | 0.0334
25 | CO[C@@H](C(=O)N1Cc2[nH]nc(NC(=O)c3ccc(N4CCN(C)CC4)cc3)c2C1)c1ccccc1 | 0.0385
26 | Cn1cc(C2=C(c3ccc(Cl)cc3Cl)C(=O)NC2=O)c2ccccc21 | -0.00858
27 | CCc1ccc(CCOc2ccc(CC3SC(=O)NC3=O)cc2)nc1 (stereo not drawn) [Pioglitazone (Actos)] | -0.11
28 | O=C(O)C1(C(=O)O)CCC1.[NH2-].[NH2-].[Pt+2] [Carboplatin] | 0.0266
29 | CS(=O)(=O)c1ccc(C(=O)Nc2ccc(Cl)c(-c3ccccn3)c2)c(Cl)c1 [Vismodegib (GDC-0449)] | 0.11
30 | OCCn1cc(-c2ccc3c(c2)CC/C3=N\O)c(-c2ccncc2)n1 | -0.0296
31 | CC[C@@H]1C(=O)N(C)c2cnc(Nc3ccc(C(=O)NC4CCN(C)CC4)cc3OC)nc2N1C1CCCC1 | 0.821
32 | CC[C@]1(O)C[C@H]2CN(CCc3c([nH]c4ccccc34)[C@@](C(=O)OC)(c3cc4c(cc3OC)N(C=O)[C@H]3[C@@](O)(C(=O)OC)[C@H](OC(C)=O)[C@]5(CC)C=CCN6CC[C@]43[C@@H]65)C2)C1 [Vincristine] | 0.944
33 | CC(C)(C)c1ccc(S(=O)(=O)/C=C/C#N)cc1 | 0.0951
34 | Cc1cn(-c2cc(NC(=O)c3ccc(C)c(Nc4nccc(-c5cccnc5)n4)c3)cc(C(F)(F)F)c2)cn1 [Nilotinib (AMN-107)] | 0.0488
35 | CC(C)(C#N)c1cc(Cn2cncn2)cc(C(C)(C)C#N)c1 [Anastrozole] | 0.105
36 | C=CCn1c(=O)c2cnc(Nc3ccc(N4CCN(C)CC4)cc3)nc2n1-c1cccc(C(C)(C)O)n1 | 0.112
37 | Cn1cnc(N)c2ncnc1-2 [3-Methyladenine] | 0.0713
38 | CCc1c2c(nc3ccc(OC(=O)N4CCC(N5CCCCC5)CC4)cc13)-c1cc3c(c(=O)n1C2)COC(=O)[C@]3(O)CC [Irinotecan HCl Trihydrate (Campto)] | -0.0148
